From PubChem BioAssay (NCATS)
Results filed as inconclusive are left out. Calls of active or inactive are those of the source. The call rests on the fitted dose curve; in most records, active means well fitted inhibition curve with a large enough effect; inconclusive means small, poorly fitted or top-dose-only effect; inactive means flat fitted curve, though single readings scatter.

How the values were obtained:
Assay in all cases: qHTS profiling for inhibitors of Plasmodium falciparum proliferation (AID 504749); further: nearly all actives have a fitted effect of over 60% in size
Conditions in all cases: P. falciparum in erythrocytes, SYBR Green DNA, 72 h; series mostly up to 28.7 µM
AS120 = test system: AS120
How it was run: (§1)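 Infected RBCs, 0.3% parasitemia/2.5% Hct final; cpd 72 h, 37 C, 5% CO2; lysis buffer with saponin/triton/SYBR Green I, o/n RT dark; FI 485/535; norm. to artemisinin (0.29 uM) and DMSO.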

ATS189 = test system: ATS189
How it was run: as §1

C2A = test system: C2A
How it was run: as §1

CP203 = test system: CP203
How it was run: as §1

CP217 = test system: CP217
How it was run: as §1

CP250 = test system: CP250
How it was run: as §1

CP256 = test system: CP256
How it was run: as §1

CP269 = test system: CP269
How it was run: as §1

CP291 = test system: CP291
How it was run: as §1

CP297 = test system: CP297
How it was run: as §1

CP315 = test system: CP315
How it was run: as §1

CP329 = test system: CP329
How it was run: as §1

DFO2036 = test system: DFO2036
How it was run: as §1

DIV14 = test system: DIV14
How it was run: as §1

DIV17 = test system: DIV17
How it was run: as §1

FAB9 = test system: FAB9
How it was run: as §1

JCK = test system: JCK
How it was run: as §1

PAD = test system: PAD
How it was run: as §1

Measured: Potency
Potency means the concentration at half of the fitted maximal effect.

C[C@@H]1C(SC2Cn3cnc[n+]3C2)=C(C(=O)[O-])N2C(=O)[C@H]([C@@H](C)O)[C@@H]12 (some centres undefined)
inactive: all assays above

OC[C@@H]1O[C@](CO)(O[C@H]2O[C@H](CO)[C@@H](O)[C@H](O)[C@H]2O)[C@H](O)[C@H]1O
inactive: all assays above

CC(=O)NC1[C@H](O)C[C@@](O)(C(=O)O)O[C@H]1[C@H](O)[C@H](O)CO (some centres undefined)
inactive: all assays above

CO[C@H]1OC2O[C@@]3(C)CC[C@H]4[C@H](C)CC[C@@H]([C@H]1C)[C@@]24OO3 (some centres undefined)
active: AS120 22.4 nM | ATS189 14.1 nM | C2A 35.5 nM | CP203 30.1 nM | CP217 31.6 nM | CP250 63.1 nM | CP256 12.6 nM | CP269 21.3 nM | CP291 26.9 nM | CP297 23.9 nM | CP315 95.3 nM | CP329 60.1 nM | DFO2036 15.8 nM | DIV14 10.7 nM | DIV17 12 nM | FAB9 22.4 nM | JCK 12600 nM | PAD 20 nM

CC(=O)NC1[C@H]([C@H](O)[C@H](O)CO)OC(C(=O)O)=C[C@H]1N=C(N)N (some centres undefined)
inactive: all assays above

COc1cccc2c1C(=O)c1c(O)c3c(c(O)c1C2=O)C[C@@](O)(C(=O)CO)C[C@@H]3OC1CC(N)C(O)C(C)O1 (some centres undefined)
active: AS120 2240 nM | ATS189 2510 nM | C2A 2240 nM | CP203 4780 nM | CP217 2510 nM | CP250 2510 nM | CP256 2240 nM | CP269 3380 nM | CP291 3380 nM | CP297 1900 nM | CP315 6750 nM | CP329 1900 nM | DFO2036 2000 nM | DIV14 1690 nM | DIV17 1690 nM | FAB9 3160 nM | JCK 12600 nM | PAD 2240 nM

OCC1O[C@H](O[C@H]2C(O)C(O)C(O)O[C@@H]2CO)C(O)C(O)C1O (some centres undefined)
inactive: all assays above

Cc1cn([C@H]2CC(F)[C@@H](CO)O2)c(=O)[nH]c1=O (some centres undefined)
inactive: all assays above
